SUMO HTRF inh = inhibitors of in vitro SUMOylation cascade, primary screen, biochemical, HTRF, uHTS. SUMO-conjugating enzyme UBC9 (Homo sapiens), P63279. HTRF SUMOylation assay, SAE1/SAE2 + UBC9. inhibition, % at 35 µM. 0.36% of 290,000 active. AID 2006, 2009; in the data active = inhibition above about 50%, passing the limit was not always enough
Target sequence (P63279 whole entry, looked up): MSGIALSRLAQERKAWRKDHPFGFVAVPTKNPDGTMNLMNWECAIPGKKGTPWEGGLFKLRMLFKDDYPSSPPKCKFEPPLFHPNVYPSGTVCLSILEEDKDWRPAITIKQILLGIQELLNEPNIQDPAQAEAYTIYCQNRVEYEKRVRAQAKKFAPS
UBC13 inh = UBC13 polyubiquitin chain formation inhibitors, primary screen, biochemical, TR-FRET, uHTS; Ubiquitin-conjugating enzyme E2 N (Homo sapiens), P61088; inhibition, % at 20 µM; 0.47% of 330,000 active; AID 485273, 2010; in the data active = inhibition above about 45%, passing the limit was not always enough
Target sequence (P61088 whole entry, looked up): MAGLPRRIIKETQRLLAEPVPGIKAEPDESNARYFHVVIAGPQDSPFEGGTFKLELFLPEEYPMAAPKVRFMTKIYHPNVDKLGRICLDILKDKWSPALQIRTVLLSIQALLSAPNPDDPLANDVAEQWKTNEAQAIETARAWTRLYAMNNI
NR3A LBD binder = binders of NR3A ligand-binding domain, primary screen, biophysical, differential scanning fluorimetry, uHTS; Glutamate receptor ionotropic, NMDA 3A (GRIN3A) ligand-binding domain; NR3A LBD differential scanning fluorimetry, Tm shift; 0% = protein alone, 100% = glycine-bound protein; Tm shift relative to glycine control, % at 25 µM; 2.5% of 340,000 active;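 active = melting temperature shift of at least 10% of the positive control shift, at one fixed dose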
HGIII-sPLA2 inh = human group III sPLA2 inhibitors, primary screen, biochemical, QFRET, BODIPY PC-A2 liposome substrate | Group 3 secretory phospholipase A2 (Homo sapiens), Q9NZ20 | QFRET BODIPY PC-A2 liposome hydrolysis, fluorescence | inhibition, % at 12.2 µM | 0.56% of 370,000 active | AID 743126, 2013;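 active = inhibition above mean plus 3 SD of compounds lying within the high and low control bounds, cut at about 19% in these data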;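 also: 0% = median of test compound wells and 100% = no enzyme DMSO wells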
hGIII sPLA2 conf = human group III sPLA2 inhibitors, confirmation, biochemical, QFRET, triplicate. shares compounds with HGIII-sPLA2 inh. recombinant hGIII-sPLA2, BODIPY PC-A2 QFRET fluorescence. inhibition, % at 12.2 µM. 34% of 2,000 active;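 active = mean inhibition across triplicates above the hit cutoff set in the earlier primary screen, cut at about 19% in these data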;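 also: 0% = enzyme with DMSO and 100% = DMSO wells lacking enzyme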
535nm interf = 535nm fluorescence optical interference, confirmation, artefact control for HGIII-sPLA2 inhibitor project, biochemical, QFRET; AID 743282, 2014; inhibition, % at 12.2 µM; BODIPY FL product fluorescence interference; shares compounds with HGIII-sPLA2 inh; 8.5% of 2,000 active;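 active = average inhibition above the solvent-only control mean plus 3 SD, cut at about 6% in these data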;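 also: 0% = DMSO with substrate plus product and 100% = DMSO with substrate alone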
535nm interf DR = 535nm fluorescence optical interference, dose response, artefact control for HGIII-sPLA2 inhibitor project, biochemical, QFRET; shares compounds with HGIII-sPLA2 inh; BODIPY FL product fluorescence interference, cell-free; IC50, µM; 240 tested, under 10 active; AID 743455, 2014;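 active = IC50 at or below 10 µM; inactive = IC50 above 10 µM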
* marks the source's active call; other numbers are inactive results; . = no result shown; ! = not confirmed by another sample. The list is not random: actives were taken first. Their share in the collection is about 3.3%.

SMILES	SUMO HTRF inh	UBC13 inh	NR3A LBD binder	HGIII-sPLA2 inh	hGIII sPLA2 conf	535nm interf	others
CCCc1cc(=O)oc2cc(OCC(=O)NCC3CCC(C(=O)O)CC3)ccc12 (stereo not given)	-9	3	-4	1	.	.
COc1ccc(CN2CN3Cc4ccccc4C3CS2(=O)=O)cc1 (stereo not given)	.	.	.	0	.	.
N=C(N)SCc1ccc(Cl)c2ccccc12	.	.	-1	45*	32*	-11	535nm interf DR=>122
c1coc(-c2nnc3n2N=C(c2ccc4c(c2)OCO4)CS3)c1	.	.	.	-4	.	.
CCN(CC)CCN1C(=O)c2ccccc2NC1c1ccc(F)cc1 (stereo not given)	30	19	-2	0	.	.
CC(CCN1CCC(C(O)(c2ccccc2)c2ccccc2)CC1)Oc1ccc(F)cc1 (stereo not given)	.	.	.	-11	.	.
CC(C)CNC(=O)OCc1cn(Cc2ccc(F)cc2F)nn1	.	.	.	4	.	.
CC(C)(C)C(=O)NC(=S)Nc1ccc(C(F)(F)F)cc1	21	6	-2	21*	19	-4
Oc1cccc(/C=N/NC(=S)Nc2cccnc2)c1O	-10	.	-1	34*	21*	2
CCCCn1c(C23CC4CC(CC(C4)C2)C3)n[nH]c1=S	11	23	-3	25*	44*	4	535nm interf DR=>122
CCN(CC)c1ccc(C(=O)NNC(=O)CCNC(=O)c2ccccc2)cc1	.	-19	0	-3	.	.
Cc1ccc(C)c(-n2c(-c3ccco3)n[nH]c2=S)c1	.	2	0	21*	21*	3
O=C(CN1C(=O)S/C(=C/c2ccc(N3CCOCC3)cc2)C1=O)N1CCOCC1	14	-19	-4	22*	-6	-12
Cn1cc(Cl)c(C(=O)NNC(=S)NCc2ccco2)n1	13	8	-1	30*	25*	6.3*
CC(C)c1[nH]nc2c1C(c1ccc(F)cc1)NC2=O (stereo not given)	.	.	.	1	.	.
CCCOc1cccc(OCC(=O)Nc2nc3ccccc3[nH]2)c1	11	-5	-17	25*	14	-3
Cc1scc(C(=O)NNC(=S)NC(C)c2ccccc2)c1C (stereo not given)	-22	-7	6	30*	18	5
CCn1c(NC(=S)Nc2ccccc2)nc2ccccc21	-66	9	-1	23*	24*	3
O=C(NCC(c1ccccc1)c1ccccc1)[C@H](Cc1c[nH]c2ccccc12)NC1(C(=O)NC2CCCCC2)CCC1	.	.	.	-70	.	.
COc1cccc(/C=N/NC(=O)c2ccc([N+](=O)[O-])cc2Cl)c1O	-2	3	-1	-5	.	.
Oc1ccccc1/C=N/n1c(COc2ccccc2)n[nH]c1=S	19	-4	-3	24*	16	2
CNC(=O)CCc1nc(-c2ccc(C(C)C)cc2)no1	.	.	.	0	.	.
Cc1ccc(/C=N/n2c(COc3ccccc3)n[nH]c2=S)o1	11	-4	2	20*	25*	3
CCCCC(=O)Nc1ccc(C(=O)NNC(=S)NC(=O)c2ccccc2[N+](=O)[O-])cc1	-18	-10	-5	23*	21*	-4
CC(=O)c1ccc(NC(=S)NCCc2ccc(S(N)(=O)=O)cc2)cc1	10	17	-1	-4	.	.
SMILES	SUMO HTRF inh	UBC13 inh	NR3A LBD binder	HGIII-sPLA2 inh	hGIII sPLA2 conf	535nm interf	others
CCOC(=O)c1c(-c2ccccc2)oc2ccc(O)c(CN3CCOCC3)c12	18	6	1	-12	.	.
Fc1ccc2nc(-c3ccc(CN4CCC5(CC4)CNc4ccccc45)cc3)c(-c3ccccc3)nc2c1	.	.	.	20*	17	-8
N=C(N)SCc1nc2ccccn2c1Br	-19	2	1	30*	5	-4
CC(C)C(N)c1csc(NC(=O)Nc2cccc(Cl)c2)n1 (stereo not given)	.	.	.	22*	8	-9
O=c1[nH]c2cc([N+](=O)[O-])ccc2c2ccccc12	.	.	-1	6	.	.
Cc1ccc(OC(=O)c2sc(Cl)nc2C)cc1C	-9	-3	-7	21*	0	-6
CCOc1ccccc1C(=O)Nc1ccc2nc(C)[nH]c(=O)c2c1	.	.	.	6	.	.
S=c1[nH]cc(Cc2ccccc2)s1	-4	1	6	38*	27*	-2
CCOc1cccc(-c2nnc(SCC(=O)Nc3ccc4c(c3)OCO4)n2N)c1	.	.	.	7	.	.
CC(NC(=O)C(C(=O)c1cccc([N+](=O)[O-])c1)n1cc(Cl)ccc1=O)c1ccccc1 (stereo not given)	-3	5	2	25*	-6	-6
COc1ccc(-n2c(SCC(=O)Nc3ccc(S(=O)(=O)Nc4nccs4)cc3)nnc2-c2ccco2)cc1	.	.	.	-37	.	.
CC1=C(C(=O)N(C)C)CC(CC(=O)NC2CCCCC2)C(=O)N1CCCN1CCCC1=O (stereo not given)	.	.	.	21*	0	-8
c1ccc(-c2ccc3c(n2)CCCN3Cc2ccccn2)cc1	.	.	.	1	.	.
CC(=O)C1=C(O)C(=O)N(C)C1c1ccccc1[N+](=O)[O-] (stereo not given)	-1	-14	0	25*	-1	-2
CC(C)Nc1nc(-c2cccnc2)nc(-c2ccc(Cl)cc2)c1C#N	-14	5	-1	0	.	.
COCCNC(=O)/C(C#N)=C/c1c(N2CC(C)OC(C)C2)nc2ccccn2c1=O (stereo not given)	22	3	-5	21*	3	-8
CCOc1ccc(-n2c(SCC(=O)Nc3cccc4ccccc34)nnc2-c2ccccc2)cc1	.	.	.	0	.	.
O=C(OCc1ccccc1)N1CCC2CC1c1ccc(N3CCNCC3)cc12 (stereo not given)	.	.	.	31*	-4	-35
COC(=O)[C@]12C[C@H](CC(=O)N3CCCC3)C(=O)N(CCc3ccc(OC)c(OC)c3)C1=C[C@H](C(C)(C)C)O[C@@H]2C	.	.	.	-3	.	.
O=C(Nc1cc2c(ccc3ccccc32)oc1=O)C1CCCCC1	13	6	1	23*	-3	-4
CCCCCCN1CCS(=O)(=O)N(Cc2ccc(Cl)cc2)C(C(=O)OC)C1 (stereo not given)	.	.	.	-3	.	.
COc1ccc2c(c1)OC[C@H]1[C@H]2N2C(=O)c3cc(F)ccc3NC(=O)[C@@]2(C)[C@H]1c1ccccc1	.	-12	-4	35*	7	-4
O=c1/c(=C/c2ccccn2)sc2nc3ccccc3n12	14	-2	2	12	.	.

Screening results deposited in PubChem BioAssay by several laboratories.
